We go through 39 compounds from PubChem BioAssay.

Records with an inconclusive call do not appear. Activity calls are given as the source filed them.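 Rule for the calls, unless noted: active = inhibition over a set limit, the all-compound mean plus 3 SD, in both replicate runs; inconclusive = over that limit in just one replicate run; inactive = at or under that limit in both runs.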

A short description of one test: viability of PTEN-null HCT116 cells – cell-based, HCT116 clonal line, CellTiter-Glo, pilot screen (AID 824;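 active = viability at or below 27.92% in each of two runs, the all-compound median minus 4 SD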;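 note: 0% = 20 µM Hyamine control and 100% = vehicle cell control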). The following applies: HCT116 PTEN-deleted viability, 60 h, at 10 µM, stronger effect = lower value. A general note: Cellular ATP, detected with luciferase, serves as a proxy for viable cell number.
Consider `CCOc1ccccc1NC(=O)CSc1nc2c(c(=O)n1C)SC(C)C2` (stereo not given), for which the viability (commonly a read-out of living cells in per cent, often relative to untreated cells) is 89.1% (inactive).

For `CCC(C)NC(=O)CCS(=O)(=O)c1ccc2c(c1)n(C)c(=O)c(=O)n2C` (stereo not given), the viability was 99.1% (inactive).

As to `COc1ccc(-n2ncc3c(N(C)C4CCCCC4)ncnc32)cc1`, the viability was 77.9% (inactive).

For `CCOC(=O)CCc1c(C)n(CC)c2ncnn2c1=O`, the viability was 101% (inactive).

In the case of `Cc1ccc(S(=O)(=O)N2CCN(Cc3ccccc3C(F)(F)F)CC2)cc1`, the viability was 82.8% (inactive).

In the case of `Cc1nc(N2CCN(C(=O)c3ccco3)CC2)c2c3c(sc2n1)CCC3`, the viability is 83% (inactive).

Regarding `CCOC(=O)c1nnn(-c2nonc2N)c1CN(C)Cc1ccccc1`, the viability was 88.1% (inactive).

Consider `O=C(CN1CCOc2ccccc21)NCc1ccc(F)cc1`, for which the viability was 85.8% (inactive).

With `NC(=O)CCc1c[nH]c2ccccc12`, the viability is 94.2% (inactive).

Turning to `CC1CC(C)(C)Nc2ccc(OC(=O)c3ccco3)cc21` (stereo not given), the viability was 1.59% (active).

On to `Cc1cc(NC(=O)CN2CCCCC2C)nc2c1c(=O)oc1ccccc12` (stereo not given), for which the viability is 95.9% (inactive).

`Cc1cc(NC(=O)C2CC(c3ccc(F)cc3)=NO2)n(-c2ccccc2)n1` (stereo not given): the viability was 95.7% (inactive).

For the compound `O=C(Nc1ncc(Br)s1)C(Cc1ccccc1)n1cccc1` (stereo not given), the viability is 58% (inactive).

Take `COC(=O)C1CCN(C(=O)c2ccc(Cl)c(S(=O)(=O)NCc3cccnc3)c2)CC1`: the viability is 102% (inactive).

With `CCOC(=O)c1ccc(NC2c3ccccc3C(=O)N2c2cccnc2)cc1` (stereo not given), the viability is 67.6% (inactive).

`C=CCOC(=O)C1=C(C)NC(=O)NC1c1ccc(OC(=O)c2ccco2)c(OC)c1` (stereo not given): the viability was 96.4% (inactive).

A further test can be described thus: RAM pathway blockade in budding yeast – dse1pr::URA3 reporter, 5-FOA selection, pilot screen (AID 869).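 Note: 0% = DMSO wells with no growth and 100% = 10 µM 1-NA-PP1 with full growth; RAM network block rescues cells from 5-FOA so hits raise OD615 growth.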 As to conditions: S. cerevisiae dse1pr::URA3 5-FOA growth, OD615, 2 d; at 10 µM; stronger effect = higher value; strain carries analog-sensitive mutant Cbk1 kinase.
Turning to `Cc1c(/C=N/n2cnnc2)c2ccccc2n1C`, the inhibition – broadly, the relative decrease from the control value, in per cent – is -0.13% (inactive).

As for `Cn1c(C(=O)N2CCC(C(=O)N3CCOCC3)CC2)cc2sccc21`, the inhibition is 0.59% (inactive).

On to `CCN1CCN(CC(=O)Nc2cccc(C)c2C)C(=O)C1=O`, for which the inhibition was 2.46% (inactive).

As to `CCOC(=O)N1CCN(CC(=O)Nc2cc3c(cc2C(C)=O)OCO3)CC1`, the inhibition was 0.555% (inactive).

For the compound `Cc1c(C#N)c2ncn(Cc3ccccc3)c(=O)c2n1-c1ccccc1`, the inhibition is 0.47% (inactive).

Regarding `C=C(C)Cn1c(C2CC(=O)N(Cc3ccccc3)C2)nc2ccccc21` (stereo not given), the inhibition is 1.46% (inactive).

For the compound `COc1ccc(OC)c(NC(=O)COC(=O)c2ccc(S(=O)(=O)N3CCOCC3)cc2)c1`, the inhibition is 2.73% (inactive).

With `OC(COc1cccc2ccccc12)CN1CCN(c2ccccn2)CC1` (stereo not given), the inhibition is 0.445% (inactive).

Consider `Cc1nnc(SCC(=O)NC(C)c2ccccc2)[nH]c1=O` (stereo not given), for which the inhibition is 4.54% (inactive).

As to `CCOC(=O)c1sc(N)nc1-c1ccccc1`, the inhibition is 2.48% (inactive).

`CCP(=O)(c1ccccc1)C(C)(C)O` (stereo not given): the inhibition is 1.48% (inactive).

On to `Cc1nn(C)c(C)c1NS(=O)(=O)c1ccccc1`, for which the inhibition is 0.545% (inactive).

Consider `CC(C)c1nnc(NC(=O)c2ccc(S(=O)(=O)N3CCOCC3)cc2)s1`, for which the inhibition is 2.56% (inactive).

Regarding `CCCSC1=N/C(=C\c2ccsc2)C(=O)S1`, the inhibition is 0.72% (inactive).

Consider `c1ccc2c(c1)CCCN2c1nc2ccccc2n2cnnc12`, for which the inhibition was 1.44% (inactive).

In the case of `Cn1c(C(=O)NCCN2CCc3ccccc3C2)cc2c(=O)n(C)c3ccccc3c21`, the inhibition was 2.96% (inactive).

For `O=C(NCc1cccnc1)c1ccc(CS(=O)(=O)c2ccc(Br)cc2)o1`, the inhibition was 0.655% (inactive).

Take `COc1ccccc1N1CCN(C(=O)CCCC2=NS(=O)(=O)c3ccccc3N2)CC1`: the inhibition is 1.4% (inactive).

Regarding `COc1ccc(-c2nc(C#N)c(NCCN(C)C)o2)cc1`, the inhibition was 0.355% (inactive).

For `O=C(Nc1cccc(OC(F)(F)F)c1)c1ccc(Br)o1`, the inhibition is 2.96% (inactive).

In the case of `Cc1sc2nc(SCC(=O)OC(C)C)n(C)c(=O)c2c1C`, the inhibition was 2.59% (inactive).

With `CNC(=O)CN1C(=O)CSc2nc(C)cc(C)c21`, the inhibition is 1.83% (inactive).

Turning to `CCSc1nnc(Cn2c(=O)sc3ccccc32)n1-c1ccc(OC)cc1`, the inhibition is -0.94% (inactive).

In the case of `CCOc1ccccc1NC(=O)CSc1nc2c(c(=O)n1C)SC(C)C2` (stereo not given), the inhibition is 2% (inactive).

Turning to `CCC(C)NC(=O)CCS(=O)(=O)c1ccc2c(c1)n(C)c(=O)c(=O)n2C` (stereo not given), the inhibition was 3% (inactive).

As for `COc1ccc(-n2ncc3c(N(C)C4CCCCC4)ncnc32)cc1`, the inhibition was 1.76% (inactive).

Turning to `CCOC(=O)CCc1c(C)n(CC)c2ncnn2c1=O`, the inhibition was 0.735% (inactive).

Turning to `Cc1ccc(S(=O)(=O)N2CCN(Cc3ccccc3C(F)(F)F)CC2)cc1`, the inhibition was 0.92% (inactive).

`Cc1nc(N2CCN(C(=O)c3ccco3)CC2)c2c3c(sc2n1)CCC3`: the inhibition was 1.16% (inactive).

For the compound `CCOC(=O)c1nnn(-c2nonc2N)c1CN(C)Cc1ccccc1`, the inhibition is 2.05% (inactive).

Consider `O=C(CN1CCOc2ccccc21)NCc1ccc(F)cc1`, for which the inhibition is 0.305% (inactive).

As to `NC(=O)CCc1c[nH]c2ccccc12`, the inhibition was 2.47% (inactive).

On to `CC1CC(C)(C)Nc2ccc(OC(=O)c3ccco3)cc21` (stereo not given), for which the inhibition was 0.51% (inactive).

As for `Cc1cc(NC(=O)CN2CCCCC2C)nc2c1c(=O)oc1ccccc12` (stereo not given), the inhibition was 1.36% (inactive).

`Cc1cc(NC(=O)C2CC(c3ccc(F)cc3)=NO2)n(-c2ccccc2)n1` (stereo not given): the inhibition is 1.16% (inactive).

Regarding `O=C(Nc1ncc(Br)s1)C(Cc1ccccc1)n1cccc1` (stereo not given), the inhibition is 2.83% (inactive).

As for `COC(=O)C1CCN(C(=O)c2ccc(Cl)c(S(=O)(=O)NCc3cccnc3)c2)CC1`, the inhibition was 1.32% (inactive).

For `CCOC(=O)c1ccc(NC2c3ccccc3C(=O)N2c2cccnc2)cc1` (stereo not given), the inhibition is 0.67% (inactive).

Turning to `C=CCOC(=O)C1=C(C)NC(=O)NC1c1ccc(OC(=O)c2ccco2)c(OC)c1` (stereo not given), the inhibition was 0.145% (inactive).
